# Measurements: PubChem BioAssay AID1259417 (TB Discovery Research, Infectious Disease Research Institute, 2018)
# The campaign covered roughly 1,100 compounds. About 760 (69%) were called active. How the calls were made is not given here. The set was probably picked from earlier hits. The list shows a part of the results.
# Assay: M. tuberculosis growth inhibition, HTS (AID 1259417);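 further: bacteria grown with compound for 5 days at 37 °C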
# Conditions: stronger effect = higher value, concentration not given here
# [1] = M. tuberculosis DsRed fluorescence growth inhibition
# [2] = M. tuberculosis growth inhibition
SMILES,inhibition [1],inhibition [2] [%]
COc1ccc(Nc2ccccc2N)cc1,96% (active),97.4
O=C1c2cccc3cccc(c23)C(=O)N1CCN1CCN(CC(O)COCc2ccc(Cl)cc2)CC1 (stereo not given),-12% (inactive),-24.9
CCC1CCCCN1C(=O)COC(=O)c1cc2ccccc2cc1O (stereo not given),37.8% (active),89
COC(=O)COc1ccc(NC(=O)COc2ccc(C)cc2C)cc1,99.4% (active),99.7
CCC(C)(C)c1ccc(OCCCn2ccnc2)cc1,100% (active),99.6
Cc1ccc(C(=O)Nc2nc(-c3ccccc3)c(-c3ccccc3)o2)cc1,80.4% (active),65.6
O=C(CSc1nnc(SCc2cccc3ccccc23)s1)Nc1ccccc1F,3.26% (active),43.1
COc1ccc(-c2csc(-c3ccc(OC)c(OC)c3)n2)cc1C,1.2% (inactive),-8.81
CC(Sc1nnc(N)s1)C(=O)Nc1nc2c(s1)CCCC2 (stereo not given),18.7% (inactive),26
N#CC(=CNc1ccccc1)c1nc2ccccc2[nH]1,34.4% (active),48.7
CCn1nnc(NC(=O)COc2ccc(C3CCCCC3)cc2)n1,37% (active),86.6
O=C(CC12CC3CC(CC(C3)C1)C2)Nc1ccc(I)cc1F,57.6% (active),24.5
c1ccc(CC2CCN(c3nc4ccccc4n4cnnc34)CC2)cc1,57.6% (active),39.3
Cc1cc2ncn(Cc3ccc(C(C)C)cc3)c2cc1C,90.4% (active),98.3
COC(=O)COc1ccc(NC(=O)c2ccccc2F)cc1,77.8% (active),78.9
CCn1ccnc1CN(C)Cc1cn(-c2ccc(C)cc2)nc1-c1cccc(C)c1,14.8% (inactive),8.21
CCOC(=O)COc1ccc(S(=O)(=O)N2CCc3ccccc3C2)cc1,80.1% (active),96.9
CCn1c(CNc2ccc(F)cc2)nnc1SCC(=O)OC1CCCCC1,0.628% (inactive),-6.89
CCOC(=O)CSc1ncnc2c1cnn2-c1ccc(C)cc1C,39.4% (active),77.1
O=C(NC1CCCCC1)N1CCN(Cc2ccc3c(c2)OCO3)CC1,99.4% (active),100
CCOC(=O)C(C)Sc1ncc(-c2ccc(Cl)cc2)cn1 (stereo not given),4.78% (active),45.6
O=C(Nc1nnc(-c2ccc(Cl)s2)o1)C1CCCCC1,49.3% (active),59.3
Cc1ccc(S(=O)(=O)NC(=O)Oc2cccc3cccnc23)cc1,-0.272% (inactive),-10.4
CCOC(=O)CSc1n[nH]c(-c2ccc(Cl)cc2)n1,17.9% (active),58
O=C(Nc1nnc(-c2ccco2)o1)c1cccc(C(F)(F)F)c1,88.4% (active),94.4
